G9a inh = blocks human histone lysine methyltransferase G9a; hit rate 8.8% among 350,000; G9a H3K9 monomethylation, AlphaScreen, 2 h; Potency, µM (series often up to 102 µM), for inactives: top-dose activity, negative = inhibition, hits mostly inhibitors; note: potency is the fitted concentration of half-maximal effect; % is set by controls: 0 for no effect and ±100 for the full control effect; nearly all actives have a fitted effect of over 75% in size
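AlphaScreen detection with an anti-monomethyl H3K9 antibody quantified product after a 2 h room-temperature reaction containing 500 nM biotinylated H3K9 peptide, 20 µM SAM and 20 nM enzyme, which had been preincubated 15 min with compound.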
JMJD2A Tudor = inhibitors of human JMJD2A Tudor domain; O75164; AlphaScreen JMJD2A-Tudor / H3K4me3 peptide binding; Potency, µM (doses to about 114 µM), inactives show at the top dose activity change, negative = inhibition, actives largely listed as inhibitors; hit rate 4.4% among 390,000; AID 504339; note: potency is the fitted concentration of half-maximal effect; % is set by controls: 0 for no effect and ±100 for the full control effect; nearly all actives have a fitted effect of over 50% in size
PLK1 PBD inh = inhibitors of human PLK1 polo-box domain binding; Plk1 PBD binding of FITC phosphopeptide, fluorescence polarization; hit rate 2.8% among 360,000; Potency, µM, for inactives: max response, negative = inhibition, usual class: inhibitors; AID 720504; note: potency is the fitted concentration of half-maximal effect; series mostly up to about 57 µM; % is set by controls: 0 for no effect and ±100 for the full control effect; nearly all actives have a fitted effect of over 65% in size
BAZ2B inh = inhibitors of human BAZ2B bromodomain. Q9UIF8. AlphaScreen BAZ2B-H3K14Ac peptide displacement. Potency, µM (titrated, usually from 114 µM), for inactives: top-dose activity change, negative = inhibition, actives largely listed as inhibitors. hit rate 4.4% among 360,000. AID 504333; note: potency is the fitted concentration of half-maximal effect; % is set by controls: 0 for no effect and ±100 for the full control effect; nearly all actives have a fitted effect of over 60% in size
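Compounds, titrated to a top concentration of 110 uM, were incubated 30 min at room temperature with preformed BAZ2B/acetyl-K14 H3 peptide complex (50 nM each). Proximity signal was measured by AlphaScreen after 20 min with beads.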
HP1b binding inh = blocks HP1-beta chromodomain binding to methylated histone tails; P83916; AlphaScreen HP1-beta / biotin-H3K9me3 peptide binding; Potency, µM (titrated, usually from 114 µM), for inactives: top-dose activity change, negative = inhibition, actives largely listed as inhibitors; hit rate 0.56% among 390,000; note: potency is the fitted concentration of half-maximal effect; nearly all actives have a fitted effect of over 70% in size
Target sequence (P83916 whole entry, looked up): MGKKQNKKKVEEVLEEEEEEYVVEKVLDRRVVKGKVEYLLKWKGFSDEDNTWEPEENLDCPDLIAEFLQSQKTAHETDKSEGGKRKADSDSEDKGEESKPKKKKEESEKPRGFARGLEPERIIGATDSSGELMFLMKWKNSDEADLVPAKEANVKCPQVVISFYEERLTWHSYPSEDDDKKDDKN
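HP1-beta protein (50 nM final) preincubated 30 min at room temperature with biotinylated H3(1-18)K9me3 peptide (50 nM) in PBS pH 7.4, 0.01% Tween-20, then compound added for 30 min. AlphaScreen streptavidin donor/nickel chelate acceptor beads (10 ug/mL final), 30 min dark, luminescence read.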
PI5P4K alpha inh = PI5P4K alpha (human) kinase inhibition | P48426 | PI5P4Kalpha enzyme, ADP-Glo luminescence, 60 min; active compounds read low | max response, % | hit rate 1.2% among 330,000 | AID 652105; active = max response of -50% or lower; inconclusive = between -30% and -50%; inactive = -30% or higher; note: value at the top dose of about 77 µM; % is set by controls: 0 for no effect and ±100 for the full control effect
Target sequence (P48426 whole entry, looked up): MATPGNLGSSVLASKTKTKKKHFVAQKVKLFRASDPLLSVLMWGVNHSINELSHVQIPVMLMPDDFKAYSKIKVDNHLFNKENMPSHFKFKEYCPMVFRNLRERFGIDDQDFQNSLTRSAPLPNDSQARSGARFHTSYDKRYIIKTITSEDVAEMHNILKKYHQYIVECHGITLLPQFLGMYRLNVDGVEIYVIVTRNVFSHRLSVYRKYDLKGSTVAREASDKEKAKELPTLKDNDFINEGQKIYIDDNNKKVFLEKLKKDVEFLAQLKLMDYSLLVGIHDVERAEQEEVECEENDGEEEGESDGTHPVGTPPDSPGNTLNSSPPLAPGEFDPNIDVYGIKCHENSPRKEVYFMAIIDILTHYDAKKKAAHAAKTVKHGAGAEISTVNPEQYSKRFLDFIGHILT
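ADP-Glo luminescence end-point after a 60 min room-temperature kinase reaction. PI5P4Kalpha and substrate in HEPES pH 7.4 buffer with EGTA, 0.1% CHAPS and 5% DMSO; ATP at 5 microM final.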
Active calls of the source: *; ? = inconclusive; / = no result shown; [ ] = remark or other dose. Rows were chosen to be rich in hits. Some 12% of all compounds tested hit in one or more screens of this group. Unless noted, calls come from the whole dose curve; as a rule, active = well fitted curve in the direction sought with a large enough effect; inconclusive = small, poorly fitted or top-dose-only effect, or another doubt; inactive = no such curve, though single readings can be large; an effect the other way counts as inactive or inconclusive.

SMILES	G9a inh	JMJD2A Tudor	PLK1 PBD inh	BAZ2B inh	HP1b binding inh	PI5P4K alpha inh
Cc1cccc(NC(=O)CCc2c(C)nn(-c3ccc(N4CCOCC4)nn3)c2C)c1	7%	-5%	-5%	-16%[57.1 µM]	48%	1
CC(=O)Nc1ccc(NC(=O)CSc2ncc(C(=O)Nc3ccc(F)cc3)c(=O)n2C)cc1	-6%	-8%	-2%	-5%	-10%	-2
Cc1cccc(N2CCN(CCCNC(=O)c3nnc(Cc4c(F)cccc4Cl)o3)CC2C)c1 (stereo not drawn)	-33%[59 µM]	?	/	?	-13%	/
CCN(C(=O)CSc1nnc(-c2ccc(F)cc2)c2ccccc12)C1CCS(=O)(=O)C1 (stereo not drawn)	35µM*	-22%	-9%	-11%	15%	1
CCN(CC)CCn1c2ccccc2c2cnc(N)c(C#N)c21	35µM*	-21%	-8%	10%	8%	1
CCCN(CCC)C(=O)c1ccc2c(c1)N(Cc1ccccc1)C(=O)CS2=O (stereo not drawn)	-39%	-30%	27µM*	4%	7%	-7
OC(c1ccc2c(c1)OCO2)c1nccc2ccccc12 (stereo not drawn)	45µM*	?	-4%	-24%	54%	/
CCN(C(=O)CSc1nnc(C)n1Cc1ccccc1)C1CCS(=O)(=O)C1 (stereo not drawn)	25µM*	1%[11.4 µM]	-14%	-9%	45%	9
Cc1cccc(OCCOCCN2CCOCC2)c1C	7%[12.7 µM]	-6%	-3%	-2%	8%	/
CN1CCN(C(=O)C23CC4CC(C)(CC(C)(C4)C2)C3)CC1	56µM*	-3%	2%	-11%	48%	-8
CCOc1cc(/C=N/NC(=O)c2cc(C)n(-c3ccc(F)cc3)c2C)ccc1O	/	-34%	-3%	?	-1%	-6
COc1ccc(C2/C=C\CN(C(=O)OCC3c4ccccc4-c4ccccc43)CC(=O)N2Cc2cccc(F)c2)cc1 (stereo not drawn)	-4%[59 µM]	-18%	-13%	/	12%	7
COc1ccccc1N1CCN(c2nc(N)c(C#N)c(CC#N)c2C#N)CC1	50µM*	?	-6%	-34%	18%	-17
O=C(NC(=S)Nc1ccc(F)c([N+](=O)[O-])c1)c1ccccc1F	45µM*	-9%	-15%	-34%	25%	-28
CCCOc1ccc(C2c3c(-c4ccccc4O)n[nH]c3C(=O)N2CCCOCC)cc1OCC (stereo not drawn)	-20%[59 µM]	?	/	-3%	6%	/
O=C(c1ccco1)N1CCN(C(=O)c2cc(-c3ccccn3)nc3ccc(Cl)cc23)CC1	?	-6%[57.1 µM]	?	-30%	-15%	-59*
Cc1ccc(C)c(N2CCN(C(=O)c3cc(S(=O)(=O)N4CCC(C)CC4)cn3C)CC2)c1	-3%[59 µM]	-35%	/	-31%	5%[57 µM]	/
CC1CCCN(S(=O)(=O)c2ccc(C(=O)Nc3nnc(C4CC4)o3)cc2)C1 (stereo not drawn)	42%	?	2%	35µM*	51%	-5
CC(=O)Nc1ccc(SC[C@H](CC(C)C)N2CCN(CCc3ccccc3)CCC2=O)cc1	-5%[12.7 µM]	-33%	19µM*	-12%	26%	0
Cc1[nH][nH]c(=O)c1C(c1ccc(-c2ccc(Cl)cc2Cl)o1)c1c(C)[nH][nH]c1=O	7.1µM*	/	/	?	/	/
CCOc1ccc(C(=O)NC(=S)Nc2ccc(N3CCCCC3)cc2)cc1[N+](=O)[O-]	6.3µM*	?	6µM*	8.9µM*	11µM*	0
O=C(CC[C@H]1O[C@@H](n2ccc(=O)[nH]c2=O)[C@H](O)[C@@H]1O)N[C@@H](Cc1ccccc1)C(=O)NCC1CCCCC1	/	/	4%	/	/	-2
CCOc1ccc(NC(=O)CC2Nc3cccc4cccc(c34)NC2=O)cc1 (stereo not drawn)	?	?	/	-29%	22%	/
COc1ccc(C(NC(=O)CN2C(=O)NC3(CCc4ccccc43)C2=O)c2ccc(OC)cc2)cc1 (stereo not drawn)	50µM*	-28%	-2%	1%	0%	11
Cc1ccc(C)c(S(=O)(=O)c2nnn3c2nc(NCc2ccc4c(c2)OCO4)c2sccc23)c1	-18%[59 µM]	-3%	/	-16%	19%	/
SMILES	G9a inh	JMJD2A Tudor	PLK1 PBD inh	BAZ2B inh	HP1b binding inh	PI5P4K alpha inh
CCCCN1CCCCC1(C)C(=O)NCc1cccc(OC)c1 (stereo not drawn)	/	/	-2%	/	/	0
Cc1ccc(NC(=O)CN(C)C(=O)c2ccc(S(=O)(=O)N(C)c3ccccc3)cc2)cc1	56µM*	-6%	-17%	-9%	24%	0
CCOC(=O)N1CCN(C(=O)COC(=O)c2ccccc2NCCO)CC1	50µM*	3%	-4%	36%	7%	2
Cn1c2ccccc2c2nnc(SCCN3CCOCC3)nc21	50µM*	-12%	?	-1%	63%	5
COC(=O)c1ccc2c(=O)n(CCCCCC(=O)N3CCN(c4ccccc4)CC3)c(=O)[nH]c2c1	-7%	56µM*	30µM*	3%	-25%	-6
Cc1ccccc1NC(=S)NC(=O)c1cc(-c2ccccc2)nc2ccccc12	/	?	30µM*	-37%	-24%	-14
CCOC(=O)N1CCN(Cc2nc3cc(NC(C)=O)ccc3n2C(C)C)CC1	-48%[59 µM]	50µM*	/	?	34%	/
CCc1ccc(OCCCSc2nc(-c3ccc(C(C)(C)C)cc3)nc3cc(=O)[nH]n23)cc1	12%[59 µM]	25µM*	/	50µM*	-25%	/
O=C(CSc1cn(CCNC(=O)c2c(F)cccc2F)c2ccccc12)Nc1ccc(F)cc1	42%[59 µM]	-11%	/	1%	64%	/
CCN(CC)c1nn2c(=O)c(C(=O)NCc3cccc(C)c3)cnc2s1	7%[59 µM]	-11%	/	-14%	?	/
CC[n+]1c(/C=C/C=C/N(C(C)=O)c2ccccc2)sc2ccccc21	29%[0.501 µM]	79µM*	107%	28µM*	-30%	?
CC(C)c1ccccc1-n1c(SCC(=O)c2ccc3c(c2)NC(=O)CO3)nc2ccccc2c1=O	40µM*	-26%	-12%	-11%	-3%	-12
O=c1[nH]n(-c2ccc(F)cc2)c2ncccc12	-10%[0.0925 µM]	-14%	-7%	-10%	-7%	-14
COc1cc(CCC(=O)Nc2nnc(-c3cccnc3)s2)cc(OC)c1OC	40µM*	-20%	?	-5%	-10%	-1
O=C(CSc1nc(N2CCCCC2)nc(N2CCCCC2)n1)c1ccccc1	5%[12.7 µM]	8%[11.4 µM]	30µM*	-3%	12%	4
CCN(CC)C1Oc2cc3c(cc2C(c2cccc(OC)c2O)C1C)OCO3 (stereo not drawn)	/	?	0%	/	?	2
CCNC(=S)N1CCc2cc(OC)c(OC)cc2C1COc1ccc(OC)cc1 (stereo not drawn)	50µM*	?	3%	?	4%	1
O=C(/C(Br)=C/Nc1cc(Cl)ccc1Cl)C(F)(F)F	10µM*	?	-1%	?	52%	-1
CN(C(=O)C(=O)Nc1ccc2nc3n(c(=O)c2c1)CCCCC3)c1cccc(C(F)(F)F)c1	11%[59 µM]	-11%	/	-2%	14%	/
COc1cc(OC)c(NC(=O)C(C)n2c(=O)cc(-c3ccccc3)c3c(C)nn(C)c32)cc1Cl (stereo not drawn)	2%[59 µM]	-30%	/	?	-5%	/
CCCCn1nnnc1-c1nc2ccccc2[nH]c1=O	/	/	-8%	/	/	-6
c1ccc(-c2ccccc2OCCn2cncn2)cc1	?	4%	-3%	-2%	42%	7

Assay outcomes as filed in PubChem.
